Measurements published in PubChem BioAssay (NCATS).
Inconclusive results are not listed. Unmarked numbers belong to inactive results. The call rests on the fitted dose curve; in most records, active means well fitted inhibition curve with a large enough effect; inconclusive means small, poorly fitted or top-dose-only effect; inactive means flat fitted curve, though single readings scatter.

Test system: 3D7
Experiment: qHTS profiling for inhibitors of Plasmodium falciparum proliferation (AID 504749);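 further: 0% = DMSO vehicle and full inhibition = artemisinin control; nearly all actives have a fitted effect of over 60% in size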
Details: P. falciparum in erythrocytes, SYBR Green DNA, 72 h; series mostly up to 28.7 µM; activity, negative = inhibition: at the top concentration
Summary of the method: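 In a 72 h erythrocytic culture (37 C, humidified, 5% CO2) at 2.5% hematocrit and 0.3% starting parasitemia, compounds were tested; SYBR Green I in detergent lysis buffer stained parasite DNA overnight.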

SMILES | activity, negative = inhibition
O=C(O)Cc1ccc(CCNS(=O)(=O)c2ccc(Cl)cc2)cc1 | -16.1%
NS(=O)(=O)c1ccc(NC(=O)CCC(=O)O)cc1 | 2.88%
C=CCSCC1Nc2cc(Cl)c(S(N)(=O)=O)cc2S(=O)(=O)N1 (centres undefined) | 9.46%
Cc1cccc(C)c1NC(=O)CC12CCCN1CCC2 | -9.62%
CC(=O)Nc1cccc(O)c1 | -2.19%
CNCc1ccccc1 | -0.151%
COc1ccc(C(=O)NCc2ccc(OCCN(C)C)cc2)cc1OC | 0.0337%
C=CCNC(N)=S | 3.47%
NS(=O)(=O)c1cc(-c2nn[nH]n2)c(NCc2cccs2)cc1Cl | -3.85%
CCOc1ccc(C(=O)OCCN(CC)CC)cc1 | 3.3%
Cc1c(N(C)C)c(=O)n(-c2ccccc2)n1C | 8.83%
CCc1cccc(CC)c1NC(=O)CN(CC(=O)O)CC(=O)O | 2.06% [at 12.8 µM]
COC(=O)c1cccnc1 | -5.05%
Cc1ccc(S(=O)(=O)NC(=O)NC2CCCCCCC2)cc1 | 12.3%
CCCCCCCCCCCCCCCCC(C(=O)O)C(O)(CC(=O)O)C(=O)O (centres undefined) | 5.6%
Cn1c(=O)c2c(ncn2CCO)n(C)c1=O | -0.537%
CCCC(O)C(CC)CO (centres undefined) | 2.95%
CCCCCC(N)=O | 1.99%
O=C(O)c1ccc[n+]([O-])c1 | -13.2%
CC(CSC(=O)c1ccccc1)C(=O)N1C[C@@H](Sc2ccccc2)C[C@H]1C(=O)O (some centres undefined) | 1.83%
CCOc1cc(NC(C)=O)ccc1C(=O)OC | 0.977%
C[C@@H](N)C(=O)O | 14.5%
NS(=O)(=O)c1cc2c(cc1C(F)(F)F)NCNS2(=O)=O | 4.73% [at 12.8 µM]
NC(=O)NS(=O)(=O)c1ccc(N)cc1 | 5.13%
